KB-3-1 tox: qHTS assay for MDR1-selective chemotherapeutics: Primary screen using the parental adenocarcinoma cell KB-3-1 | hit rate 1.4% among 400,000 | KB-3-1 viability, CellTiter-Glo ATP luminescence, 72 h | Potency, µM (highest dose often 46.1 µM), usual class: cytotoxic; further: nearly all actives have a fitted effect of over 60% in size
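Cells are dispensed, compounds pinned in, plates held at 37 °C for 72 h, then CellTiter-Glo is added and luminescence read after 10 minutes. Cell line: parental KB-3-1 in phenol-red-free DMEM, 10% FBS.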
PTAP TSG101 blk: qHTS Assay for Iinhibitors of HIV-1 Budding by Blocking the Interaction of PTAP/TSG101; Tumor susceptibility gene 101 protein (Homo sapiens), Q99816; Fluorescence polarization, FITC-PTAP peptide / Tsg101 binding; Potency, µM (series often up to 115 µM), most hits filed as inhibitors; 340,000 tested, under 10 active; AID 493005, 2010; active means well fitted inhibition curve with a large enough effect in the main read-out, with a control signal flat, not every such curve was filed as active; inconclusive means small, poorly fitted or top-dose-only effect, or effect the other way, or a change in a side signal; inactive means no such curve, though single readings can be large or run the other way
Target sequence (Q99816 whole entry, looked up): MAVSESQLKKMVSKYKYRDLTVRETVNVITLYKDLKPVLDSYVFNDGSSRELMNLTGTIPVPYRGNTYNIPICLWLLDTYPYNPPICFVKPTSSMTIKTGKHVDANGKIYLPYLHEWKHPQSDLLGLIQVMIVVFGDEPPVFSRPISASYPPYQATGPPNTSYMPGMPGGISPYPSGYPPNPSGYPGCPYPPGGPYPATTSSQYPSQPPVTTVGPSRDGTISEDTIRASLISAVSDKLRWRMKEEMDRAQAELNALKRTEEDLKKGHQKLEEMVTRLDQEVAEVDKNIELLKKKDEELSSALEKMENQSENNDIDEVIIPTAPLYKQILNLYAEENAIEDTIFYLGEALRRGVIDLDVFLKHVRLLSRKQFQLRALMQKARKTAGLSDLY
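Fluorescence anisotropy tracks displacement of a FITC-tagged PTAP peptide (50 nM) from the Tsg101 binding domain (10 uM), following a 20 min room-temperature incubation at pH 7.5.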
PINK1 expr mod: A Quantitative High throughput Screen to Identify Chemical Modulators of PINK1 Expression. PINK1 immunofluorescence, high-content cytometry, 24 h. Potency, µM (titrated, usually from 76.6 µM), most hits filed as activators. hit rate 0.2% among 410,000; active means well fitted activation curve with a large enough effect; inconclusive means small, poorly fitted or top-dose-only effect; cell line not stated here; further: nearly all actives have a fitted effect of over 65% in size
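Cells are seeded, rested 12 hours, then given compound at five concentrations or DMSO for 24 hours. After fixation, blocking and antibody staining, PINK1 amount and mitochondrial localization are scored; CCCP serves as control.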
SW480 rereplic: A quantitative high throughput screen for small molecules that induce DNA re-replication in SW480 colon adenocarcinoma cells | hit rate 1.8% among 340,000 | SW480 DNA re-replication, Hoechst DNA content imaging, 48 h | Potency, µM (series often up to 46.1 µM), usual class: activators | AID 624297, 2012; further: nearly all actives have a fitted effect of over 55% in size
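250 cells/well; 23 nL cpd via pin tool; 48 hr, 37 C, 5% CO2; Hoechst 40 min; imager read of total nuclear intensity, ex 405/em 500-530 nm.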
MCF10A rereplic: A quantitative high throughput screen for small molecules that induce DNA re-replication in MCF 10a normal breast cells | Potency, µM (titrated, usually from 46.1 µM), most hits filed as activators | AID 624296, 2012 | MCF 10A DNA re-replication, Hoechst nuclear intensity, 48 h | hit rate 2.9% among 350,000; further: nearly all actives have a fitted effect of over 50% in size
KB-V1 MDR tox: qHTS assay for MDR1-selective chemotherapeutics: Primary screen using the drug-selected MDR subline cells KB-V1 | KB-V1 MDR cells viability, CellTiter-Glo, 72 h | Potency, µM (doses to about 46.1 µM), most hits filed as cytotoxic | hit rate 3.4% among 400,000 | AID 1347076, 2019; further: nearly all actives have a fitted effect of over 60% in size
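Readout: CellTiter-Glo luminescence, 10 min after addition. Cells: KB-V1 MDR subline, 72 h at 37 degrees C with compound. Analysis: corrected, normalized data fitted to concentration-effect curves.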
A number is an active result; i = inactive; ? = inconclusive; nt = not tested or not shown; [ ] = another dose, or the depositor's remark. Hits are enriched below; roughly 6.8% of the tested compounds scored in any of these assays. Unless noted, the call rests on the fitted dose curve; in most records, active means well fitted curve in the direction sought with a large enough effect; inconclusive means small, poorly fitted or top-dose-only effect, or another doubt; inactive means no such curve, though single readings can be large; an effect the other way counts as inactive or inconclusive.

SMILES	KB-3-1 tox	PTAP TSG101 blk	PINK1 expr mod	SW480 rereplic	MCF10A rereplic	KB-V1 MDR tox
CC1(C)O[C@@H]2C[C@H]3[C@@H]4CCC5=CC(=O)C=C[C@]5(C)[C@H]4C(O)C[C@]3(C)[C@]2(C(=O)CO)O1 (stereo not given in full)	nt	nt	nt	i	i	nt
N#C/C(=C/c1ccc(N2CCCCC2)o1)C(=O)Nc1ccc2ccccc2c1	i	?	7.1µM	i	?	?
Cc1ccc(CNC(=O)c2ccc(Cn3c(SCc4ccccc4F)nc4cccnc43)cc2)cc1	nt	nt	i	nt	nt	nt
Cc1oc(=O)c(NC(=O)c2ccc(Cl)cc2)cc1C(=O)c1ccccc1	?	i	i	?	8.2µM	i
O=C(CN1C(=O)S/C(=C/C=C/c2ccccc2)C1=O)Nc1ccc(C(=O)O)cc1	i	i	i	i	?	i
NC1=NC(=O)/C(=C/c2cn(CCC(=O)O)nc2-c2ccc(Cl)cc2)S1	i	i	i	i	i	i
CCC1CN(CCNC(=O)c2cccnc2OC)Cc2cc(OC)ccc2O1 (stereo not given)	nt	nt	i	nt	nt	nt
COc1ccc(OC)c(S(=O)(=O)n2cnc3ccccc32)c1	?	i	i	?	?	23.1µM
O=C(CN(c1cccc(C(F)(F)F)c1)S(=O)(=O)c1ccc(Cl)c([N+](=O)[O-])c1)NCc1ccccc1	i	i	i	13µM	3.7µM	i
C=C(C)C1CC=C(C)/C(=N/NC(=O)c2ccc(NC(=O)CCC)cc2)C1 (stereo not given)	i	i	i	i	?	i
COC(=O)c1sccc1S(=O)(=O)N1CCC(n2c(CC3CCCC3)nc3cccnc32)CC1	nt	nt	i	nt	nt	nt
O=C(O)CSc1cc(C(=O)c2ccccc2O)cn2c(=O)c3c(-c4ccccc4)csc3nc12	i	i	i	?	5.2µM	i
COc1ccc(C2CC(c3ccccc3)=NN2c2ccc(Cl)c(C(=O)O)c2)cc1 (stereo not given)	i	i	i	?	8.2µM	?
COC(=O)c1c(-c2cccs2)csc1NC(=O)c1ccc(Br)cc1	i	nt	i	nt	nt	i
Fc1ccc(-c2nnn3c2nc(NCc2ccccc2)c2ccccc23)cc1	i	i	i	?	?	i
CCOc1cc(S(=O)(=O)N2CCCC2)ccc1Cl	i	i	i	0.731µM	1.03µM	i
Cc1ccc2cc(CN(Cc3ccco3)C(=O)c3cccs3)c(=O)[nH]c2c1	?	i	i	15µM	2.6µM	5.2µM
Cc1cc(N2CCC(C)CC2)c(F)cc1[N+](=O)[O-]	i	i	i	i	i	i
Cc1ccsc1CNc1ncnc2ccc(-c3c(C)noc3C)cc12	?	i	i	i	5.8µM	?
Brc1ccc(OCc2nc(-c3ccccn3)n[nH]2)cc1	i	i	i	i	i	i
COc1ccc(OC)c(-c2nnc3n2N=C(c2ccc(OC)c(OCC4CC4)c2)CS3)c1	0.92µM	i	i	2.31µM	?	4.61µM
Cc1c(C(=S)Nc2ccccc2)cnn1-c1ccccc1	i	i	i	i	i	21µM
O=C(CCN1C(=O)c2ccccc2C1=O)N1CCN(c2ccccc2)CC1	?	i	i	i	i	i
COCCSc1nnc(NC(=O)Cc2ccccc2OC)s1	i	i	i	i	i	18µM
Cc1ccc(C)c(S(=O)(=O)NNC(=O)Nc2ccccc2Cl)c1	i	i	i	i	i	i
O=C1c2ccccc2OC2(C=Cc3ccccc3O2)N1Cc1ccccc1 (stereo not given)	?	i	i	?	13µM	4.11µM
Brc1ccc(CSc2ccc3nnc(-c4cccnc4)n3n2)cc1	i	i	i	i	?	9.2µM
CC(NC(=O)c1ccc(F)cc1)C(=O)NC1=NCCS1 (stereo not given)	i	i	i	6.51µM	i	i

High-throughput results as filed in PubChem BioAssay.
